Only some compounds are listed: those with a hit (about 3% of all), similar ones and a draw of the others.
SENP8 block-1 – inhibitors of human SENP8 protease; Q96LD8; purified SENP8, Z-RLRGG-aminoluciferin cleavage, luminescence; inhibition, % at 10 µM; AID 2540; 1.2% of 330,000 active; in the data active = inhibition above about 50%
SENP7 inh – inhibitors of human SENP7 protease | inhibition, % at 5 µM | 1.5% of 330,000 active | recombinant SENP7, Z-RLRGG-aminoluciferin luminescence, 40 min | Q9BQF6;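 active = inhibition above about 50% at the single test dose, limit read from the data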;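 also: plate controls were DMSO with enzyme for no effect and no enzyme buffer wells for full effect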
SENP6 inh – inhibitors of human SENP6 protease; Recombinant SENP6 catalytic domain, aminoluciferin luminescence; inhibition, % at 10 µM; 1.8% of 330,000 active; AID 2599;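 active = inhibition above about 50% at the single tested dose, limit read from the data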;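 also: plate controls were DMSO wells with enzyme for no effect and DMSO wells lacking enzyme for full effect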
Target sequence (Q9GZR1 628-1112 limits assumed): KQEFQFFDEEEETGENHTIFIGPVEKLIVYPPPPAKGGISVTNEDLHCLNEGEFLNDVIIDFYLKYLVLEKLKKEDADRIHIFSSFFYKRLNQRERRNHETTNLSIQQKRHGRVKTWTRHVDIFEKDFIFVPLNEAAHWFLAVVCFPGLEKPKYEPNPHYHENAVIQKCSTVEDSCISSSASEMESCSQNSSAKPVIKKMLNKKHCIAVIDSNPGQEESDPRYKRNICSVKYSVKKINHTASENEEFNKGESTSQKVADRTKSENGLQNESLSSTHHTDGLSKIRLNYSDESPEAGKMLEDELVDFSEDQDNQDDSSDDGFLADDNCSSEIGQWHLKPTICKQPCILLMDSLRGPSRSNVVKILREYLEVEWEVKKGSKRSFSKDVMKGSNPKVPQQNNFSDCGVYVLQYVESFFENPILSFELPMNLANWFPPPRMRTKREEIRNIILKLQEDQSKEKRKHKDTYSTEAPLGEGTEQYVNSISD
TRAIL sens C8 – sensitizes caspase-8 expressing cells to TRAIL. 1% of 360,000 active. NB7+C8 cells + TRAIL, ATPlite viability luminescence. inhibition (viability loss, TRAIL sensitization), % at 10 µM;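 active = compounds causing at least 50% loss of cell viability in the single-dose screen, relative to plate controls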
SENP8 block-2 – inhibitors of human SENP8 protease | Q96LD8 | recombinant SENP8, Nedd8 substrate fluorescence | inhibition, % at 20 µM | 0.64% of 360,000 active | AID 602440; in the data active = inhibition mostly above about 40%, no sharp cut-off; inactive = mostly below about 27%
PPC-1+TRAIL kill – PPC-1 cancer cell killing with TRAIL present. cell killing (% activity), % at 4 µM or 5 µM. 0.41% of 220,000 active. PPC-1 cells + TRAIL, ATPLite viability luminescence;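 active = cell killing above 50% in the first pass at 4 µM, then a duplicate retest at 5 µM averaging 50% or more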;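 also: plate controls were cells with TRAIL plus DMSO for no effect and medium-only wells lacking cells for full effect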
SENP8 confirm – human SENP8 inhibition, confirmed; 40% of 6,200 active; Recombinant SENP8, Z-RLRGG-aminoluciferin luminescence, 60 min; AID 488912; inhibition, % at 12.5 µM; shares compounds with SENP7 inh;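 active = mean inhibition across replicates above about 50%, limit read from the data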
SENP6 confirm – confirmation of human SENP6 protease inhibitors. inhibition, % at 12.5 µM. 58% of 6,200 active. shares compounds with SENP7 inh. AID 488915. recombinant SENP6, Z-RLRGG-aminoluciferin luminescence
SENP7 conf – human SENP7 inhibition, confirmed; shares compounds with SENP7 inh; recombinant SENP7, Z-RLRGG-aminoluciferin luminescence, 40 min; inhibition, % at 12.5 µM; 69% of 6,200 active; AID 488917
Casp3 select – selectivity test for SENP inhibitors: human caspase-3 inhibition | 60% of 6,200 active | inhibition, % at 12.5 µM | shares compounds with SENP7 inh | purified caspase-3, Z-DEVD-aminoluciferin luminescence, 60 min;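 active = mean inhibition above about 50%, limit read from the data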;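 also: plate controls were enzyme with DMSO for no effect and wells without caspase-3 for full effect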
SENP luc ctr – counter-screen for SENP inhibitors: luminescence interference; shares compounds with SENP7 inh; Pre-incubated SENP8/Z-RLRGG-aminoluciferin, luciferase luminescence interference; inhibition, % at 12.5 µM; 39% of 6,200 active; AID 488919;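 active = mean inhibition above about 50% when retested at one dose, limit read from the data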;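 also: plate controls were DMSO wells with completed reaction for no effect and substrate without enzyme for full effect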
* = called active by the depositor; nt = not tested or not shown.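 The calls were made as follows, unless noted: active = mean inhibition above about 50% in the one-dose retest (limit read from the data); inactive = the rest.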

SMILES	SENP8 block-1	SENP7 inh	SENP6 inh	TRAIL sens C8	SENP8 block-2	PPC-1+TRAIL kill	SENP8 confirm	SENP6 confirm	SENP7 conf	Casp3 select	SENP luc ctr
CCCc1c(C(=O)N/N=C/c2ccc3c(c2)OCO3)nnn1-c1nonc1N	nt	nt	nt	23	-158	nt	nt	nt	nt	nt	nt
Fc1ccccc1Nc1nc2ccccc2o1	94*	97*	99*	26	20	nt	97*	98*	102*	97*	96*
COc1cc(/C=C/c2ccc3cccc(O)c3n2)c(Br)cc1O	87*	77*	84*	0	-219	nt	63*	86*	100*	55*	10
Cc1csc(NC(=O)c2ccc3c(c2)OCO3)n1	75*	86*	85*	0	-19	nt	43	80*	96*	90*	82*
CCOc1ccc(-n2c(O)c(/C=N/NC(=O)C3COc4ccccc4O3)c3ccccc3c2=O)cc1 (stereo not given)	-4	-2	18	-5	-174	-12	nt	nt	nt	nt	nt
CCn1c(SCC(=O)Nc2oc(-c3ccccc3)c(-c3ccccc3)c2C#N)nnc1-c1cc(OC)cc(OC)c1	5	6	-4	0	-27	14	nt	nt	nt	nt	nt
Cc1ccsc1C(=O)Nc1ccc2c(c1)OCCO2	85*	92*	86*	71*	-4	31	90*	90*	99*	95*	91*
COc1ccc(NC(=O)Nc2nc(C(N)CC(C)C)cs2)cc1 (stereo not given)	nt	nt	nt	7	11	nt	nt	nt	nt	nt	nt
CCCOc1cccc(-c2cc(C(=O)NNC(=S)NCC)c3ccccc3n2)c1	-2	-18	-24	39	-231	38	nt	nt	nt	nt	nt
O=C(N/N=C/c1ccc(Cl)cc1Cl)c1cccc(F)c1	77*	88*	89*	6	20	8	-6	10	33	32	7
O=S(=O)(c1cccc(-c2cn3cc(Cl)ccc3n2)c1)N1CCOCC1	-8	-7	4	5	-216	10	nt	nt	nt	nt	nt
O=C(c1ccoc1)N1CCN(c2cc(-c3cccc(F)c3)nc3cc(-c4cccc(Cl)c4)nn23)CC1	nt	nt	nt	33	-420	nt	nt	nt	nt	nt	nt
O=C(Nc1ccccc1)Nc1cccc2ccccc12	5	24	23	2	-57	6	nt	nt	nt	nt	nt
CCc1ccc(C(=O)COC(=O)c2cccnc2Cl)cc1	88*	94*	93*	-4	-4	8	90*	90*	100*	93*	88*
O=C(CSc1nnc2ccc(-c3ccccn3)nn12)Nc1ccccc1F	-8	-2	3	-26	-66	nt	nt	nt	nt	nt	nt
C[C@H](CO)N1C[C@H](C)[C@@H](CN(C)Cc2ccc3c(c2)OCO3)Oc2ccc(NC(=O)Cn3cnnn3)cc2C1=O	-5	4	-5	-6	-22	nt	nt	nt	nt	nt	nt
Nc1nn(-c2cccc(F)n2)cc1-c1ccc(Cl)cc1	52*	88*	62*	47	-3	26	16	21	48	32	8
O=C(Nc1ccc(N2CCOCC2)cc1)c1cc2ccccc2o1	38	48	70*	30	17	39	12	45	82*	69*	17
CC(=O)c1c(C)[nH]c(C(=O)NCCc2c[nH]c3ccccc23)c1C	-12	1	-20	-12	2	nt	nt	nt	nt	nt	nt
Nc1c(C(=O)NCc2ccco2)c2nc3ccccc3nc2n1CCc1ccccc1F	40	34	51*	-4	-300	19	2	6	-9	2	-2
O=[N+]([O-])c1ccccc1C=NNc1ccccc1	nt	nt	nt	-5	36	nt	nt	nt	nt	nt	nt
O=Cc1ccc(OCc2ccc3c(c2)OCO3)cc1	62*	71*	77*	6	32	nt	73*	73*	92*	81*	83*
COc1ccccc1-c1nnc(SCC(=O)NNC(=O)c2ccccc2F)n1C	0	6	-15	-18	8	nt	nt	nt	nt	nt	nt
COc1ccc(S(=O)(=O)N2CCC[C@H]2C(=O)N2CCC[C@H]2C(=O)NCc2ccc(F)cc2F)cc1C	nt	nt	nt	-1	19	nt	nt	nt	nt	nt	nt

Source: PubChem BioAssay (Sanford-Burnham Center for Chemical Genomics)
